Measured values: PubChem BioAssay AID1159580 (chemical genetic matrix, 2015)
Where “and” joins values, the source holds several entries; their conditions need not be identical. Equal values may be shown once. About 2,000 (36%) of roughly 5,500 compounds were called active. Not shown: some 18% with an inconclusive outcome. Rule as the data show it: active = normalized growth mostly below about 0.91 (no sharp cut-off); inconclusive = no clear call, values can overlap the other calls; inactive = mostly above about 0.92. The list shows a part of the results.

Assay: chemical genetic growth profiling, strain panel (AID 1159580);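 also: tested at 20 µM; growth read once vehicle control cultures reached saturation at 30 °C; 1 = growth at the plate median or of vehicle wells; lower values mean less growth of the strain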
Conditions: growth OD
[1] = S. cerevisiae deletion strains, locus YAL013W, strain DEP1, stronger effect = lower value
[2] = S. cerevisiae deletion strains, locus YBR229C, strain ROT2, stronger effect = lower value
[3] = S. cerevisiae deletion strains, locus YDL101C, strain DUN1, stronger effect = lower value
[4] = S. cerevisiae deletion strains, locus YDL134C, strain PPH21, stronger effect = lower value
[5] = S. cerevisiae deletion strains, locus YDR150W, strain NUM1, stronger effect = lower value
[6] = S. cerevisiae deletion strains, locus YEL061C, strain CIN8, stronger effect = lower value
[7] = S. cerevisiae deletion strains, locus YGR078C, strain PAC10, stronger effect = lower value
[8] = S. cerevisiae deletion strains, locus YHR030C, strain SLT2, stronger effect = lower value
[9] = S. cerevisiae deletion strains, locus YJR043C, strain POL32, stronger effect = lower value
[10] = S. cerevisiae deletion strains, locus YLR039C, strain RIC1, stronger effect = lower value
[11] = S. cerevisiae deletion strains, locus YLR262C, strain YPT6, stronger effect = lower value
[12] = S. cerevisiae deletion strains, locus YMR263W, strain SAP30, stronger effect = lower value
[13] = S. cerevisiae deletion strains, locus YMR307W, strain GAS1, stronger effect = lower value
[14] = S. cerevisiae deletion strains, locus YNL153C, strain GIM3, stronger effect = lower value
[15] = S. cerevisiae deletion strains, locus YOL006C, strain TOP1, stronger effect = lower value

Measured: normalized growth

O=C1CCC(c2cccs2)=NN1
inactive: [1] 0.979 | [2] 1 | [3] 0.974 | [4] 1 | [5] 0.986 | [6] 0.987 | [7] 0.99 | [8] 1.03 | S. cerevisiae deletion strains, locus YHR087W, strain rtc3, stronger effect = lower value 0.999 | [9] 1 | S. cerevisiae deletion strains, locus YJR075W, strain HOC1, stronger effect = lower value 1.01 | [10] 0.993 | S. cerevisiae deletion strains, locus YLR058C, strain SHM2 (second series), stronger effect = lower value 1 | S. cerevisiae deletion strains, locus YLR085C, strain ARP6, stronger effect = lower value 0.998 | [11] 1.02 | S. cerevisiae deletion strains, locus YML094W, strain GIM5, stronger effect = lower value 1 | S. cerevisiae deletion strains, locus YMR219W, strain ESC1, stronger effect = lower value 0.997 | [12] 1.03 | [13] 1.09 | [14] 0.998 | S. cerevisiae deletion strains, locus YNL298W, strain CLA4 (second series), stronger effect = lower value 1.01 | S. cerevisiae deletion strains, locus YNL322C, strain KRE1, stronger effect = lower value 0.985 | S. cerevisiae deletion strains, locus YNR030W, strain Alg12, stronger effect = lower value 1 | [15] 0.99 | S. cerevisiae deletion strains, locus YPL055C, strain LGE1, stronger effect = lower value 1.01 | S. cerevisiae deletion strains, locus YPL241C, strain CIN2, stronger effect = lower value 1.05 | S. cerevisiae deletion strains, locus YPR135W, strain CTF4, stronger effect = lower value 0.901

CC1(C)O[C@@H]2CC3C4CCC5=CC(=O)CCC5(C)C4(F)C(O)CC3(C)[C@]2(C(=O)CCl)O1 (stereo partly drawn)
inactive: [1] 0.996 | S. cerevisiae deletion strains, locus YBR021W, strain FUR4, stronger effect = lower value 1.04 | [2] 1 | S. cerevisiae deletion strains, locus YCL029C, strain bik1, stronger effect = lower value 1 | S. cerevisiae deletion strains, locus YDL035C, strain GPR1, stronger effect = lower value 0.979 | S. cerevisiae deletion strains, locus YDL074C, strain BRE1, stronger effect = lower value 1.02 | [3] 0.994 | [4] 0.994 | S. cerevisiae deletion strains, locus YDL185W, strain tfp1, stronger effect = lower value 0.967 | S. cerevisiae deletion strains, locus YDL192W, strain arf1, stronger effect = lower value 0.986 | S. cerevisiae deletion strains, locus YDR101C, strain arx1, stronger effect = lower value 1.03 | [5] 0.981 | S. cerevisiae deletion strains, locus YDR162C, strain NBP2, stronger effect = lower value 0.963 | S. cerevisiae deletion strains, locus YDR318W, strain mcm21, stronger effect = lower value 0.979 | S. cerevisiae deletion strains, locus YDR388W, stronger effect = lower value 0.996 | S. cerevisiae deletion strains, locus YDR502C, strain sam2, stronger effect = lower value 0.99 | [6] 0.998 | S. cerevisiae deletion strains, locus YER110C, stronger effect = lower value 0.975 | S. cerevisiae deletion strains, locus YER155C, strain BEM2, stronger effect = lower value 1.01 | S. cerevisiae deletion strains, locus YER167W, strain BCK2, stronger effect = lower value 0.994 | S. cerevisiae deletion strains, locus YGL078C, strain dbp3, stronger effect = lower value 0.993 | S. cerevisiae deletion strains, locus YGL086W, strain mad1, stronger effect = lower value 1.01 | S. cerevisiae deletion strains, locus YGL248W, strain PDE1, stronger effect = lower value 1 | [7] 1.01 | S. cerevisiae deletion strains, locus YGR135W, strain pre9, stronger effect = lower value 0.973 | S. cerevisiae deletion strains, locus YGR252W, strain gcn5, stronger effect = lower value 1.02 | [8] 0.985 and 1 | S. cerevisiae deletion strains, locus YHR079C, strain IRE1 (second series), stronger effect = lower value 0.992 | S. cerevisiae deletion strains, locus YHR079C, strain IRE1, stronger effect = lower value 1 | S. cerevisiae deletion strains, locus YHR094C, strain hxt1, stronger effect = lower value 0.998 | S. cerevisiae deletion strains, locus YHR129C, strain ARP1, stronger effect = lower value 0.996 | S. cerevisiae deletion strains, locus YHR200W, strain rpn10, stronger effect = lower value 0.988 | S. cerevisiae deletion strains, locus YIL066C, strain RNR3, stronger effect = lower value 1 | S. cerevisiae deletion strains, locus YIL073C, strain SPO22, stronger effect = lower value 0.889 | S. cerevisiae deletion strains, locus YIL125W, strain kgd1, stronger effect = lower value 1.01 | S. cerevisiae deletion strains, locus YIR030C, strain dcg1, stronger effect = lower value 0.983 | S. cerevisiae deletion strains, locus YJL095W, strain BCK1, stronger effect = lower value 1.03 and 1.02 | S. cerevisiae deletion strains, locus YJL134W, strain LCB3, stronger effect = lower value 0.989 | S. cerevisiae deletion strains, locus YJL168C, strain set2, stronger effect = lower value 1 | S. cerevisiae deletion strains, locus YJL187C, strain SWE1 (second series), stronger effect = lower value 1.01 | [9] 1.01 | S. cerevisiae deletion strains, locus YJR066W, strain TOR1, stronger effect = lower value 0.972 | S. cerevisiae deletion strains, locus YKL009W, strain mrt4, stronger effect = lower value 0.956 | S. cerevisiae deletion strains, locus YKL068W, stronger effect = lower value 0.98 | S. cerevisiae deletion strains, locus YKL085W, strain MDH1 (second series), stronger effect = lower value 0.975 | S. cerevisiae deletion strains, locus YKL085W, strain MDH1, stronger effect = lower value 0.975 | S. cerevisiae deletion strains, locus YKL190W, strain CNB1, stronger effect = lower value 0.977 | S. cerevisiae deletion strains, locus YKR001C, strain vps1, stronger effect = lower value 1.01 | [10] 0.938 | S. cerevisiae deletion strains, locus YLR058C, strain SHM2, stronger effect = lower value 0.991 | S. cerevisiae deletion strains, locus YLR102C, strain apc9, stronger effect = lower value 0.995 | S. cerevisiae deletion strains, locus YLR113W, strain HOG1, stronger effect = lower value 1.04 | [11] 0.942 | S. cerevisiae deletion strains, locus YLR268W, strain sec22, stronger effect = lower value 0.99 | S. cerevisiae deletion strains, locus YLR330W, strain CHS5, stronger effect = lower value 0.996 | S. cerevisiae deletion strains, locus YLR342W, strain FKS1 (second series), stronger effect = lower value 1.01 | S. cerevisiae deletion strains, locus YLR371W, strain rom2, stronger effect = lower value 1 | S. cerevisiae deletion strains, locus YLR418C, strain cdc73, stronger effect = lower value 0.944 | S. cerevisiae deletion strains, locus YML016C, strain PPZ1, stronger effect = lower value 1 | S. cerevisiae deletion strains, locus YML032C, strain rad52, stronger effect = lower value 1.01 | S. cerevisiae deletion strains, locus YML124C, strain tub3, stronger effect = lower value 1 | S. cerevisiae deletion strains, locus YMR078C, strain ctf18, stronger effect = lower value 0.99 | S. cerevisiae deletion strains, locus YMR223W, strain ubp8, stronger effect = lower value 0.97 | [12] 1 | [13] 1.01 | S. cerevisiae deletion strains, locus YNL067W, strain RPL9B, stronger effect = lower value 1.02 | [14] 1.06 | S. cerevisiae deletion strains, locus YNL183C, strain NPR1, stronger effect = lower value 0.972 | S. cerevisiae deletion strains, locus YNL233W, strain BNI4, stronger effect = lower value 1.04 | S. cerevisiae deletion strains, locus YNL250W, strain rad50, stronger effect = lower value 0.987 | S. cerevisiae deletion strains, locus YNL271C, strain bni1, stronger effect = lower value 0.986 | S. cerevisiae deletion strains, locus YNL298W, strain CLA4, stronger effect = lower value 0.994 | S. cerevisiae deletion strains, locus YNL307C, strain MCK1, stronger effect = lower value 0.995 | S. cerevisiae deletion strains, locus YNR052C, strain pop2, stronger effect = lower value 0.985 | [15] 1.01 | S. cerevisiae deletion strains, locus YOL012C, strain htz1 0.917 | S. cerevisiae deletion strains, locus YOL147C, strain pex11, stronger effect = lower value 0.996 | S. cerevisiae deletion strains, locus YOR061W, strain CKA2, stronger effect = lower value 0.994 | S. cerevisiae deletion strains, locus YOR069W, strain VPS5, stronger effect = lower value 0.99 | S. cerevisiae deletion strains, locus YOR136W, strain idh2, stronger effect = lower value 0.995 | S. cerevisiae deletion strains, locus YOR144C, strain elg1, stronger effect = lower value 1.01 | S. cerevisiae deletion strains, locus YOR184W, strain ser1, stronger effect = lower value 0.958 | S. cerevisiae deletion strains, locus YOR231W, strain MKK1, stronger effect = lower value 1.02 | S. cerevisiae deletion strains, locus YOR316C, strain cot1, stronger effect = lower value 0.983 | S. cerevisiae deletion strains, locus YPL256C, strain CLN2, stronger effect = lower value 0.989 | S. cerevisiae deletion strains, locus YPR119W, strain clb2, stronger effect = lower value 0.997 | S. cerevisiae deletion strains, locus YPR141C, strain kar3, stronger effect = lower value 0.99 | S. cerevisiae deletion strains, locus YPR163C, strain tif3, stronger effect = lower value 0.993 | S. cerevisiae deletion strains, locus YPR167C, strain met16, stronger effect = lower value 0.984 | S. cerevisiae deletion strains, strain wtn01, stronger effect = lower value 0.987 | S. cerevisiae strains, strain wild type, stronger effect = lower value 0.994
